Measured potencies and affinities stand elsewhere. Active and inactive are the calls of the source.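 Rule for the calls: active = fitted half-maximal concentration for loss of cell signal no higher than twice the top valid tested concentration; inconclusive = flat curve at 30 to 70% inhibition, or poor fit; inactive = flat within 30%, signal rise, or potency above limit.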
assay: MDA-MB-231 cell growth inhibition, dose response, cytotoxicity control for RAD54 inhibitor project, CellTiter-Glo luminescence, cherry-pick (AID 651692); conditions: MDA-MB-231 viability, 24 h; series mostly up to 26 µM; activity change, negative = growth inhibition: at the top concentration;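 note: 0% = median of sample compound wells and -100% = staurosporine control wells; more negative values mean stronger loss of viable cell signal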

Structure (SMILES) | activity change, negative = growth inhibition
O=C(NCCCN1CCCC1)c1cc2c(Cl)nc3ccccc3c2s1 | -12.5% (inactive)
CCC(=O)N(Cc1cc2cc(OC)ccc2[nH]c1=O)c1cc(C)ccc1C | 4.92% (inactive)
CCCN(CCC)CCCNC(=O)c1cc2c(-c3ccc(OC)c(OC)c3)nn(C)c2s1 | 6.76% (inactive)
CCN(CC)CCNC(=S)Nc1ccc2nc(N3CCN(C)CC3)cc(C)c2c1 | -1.16% (inactive)
Cc1cc(N2CCN(C)CC2)nc2ccc(NC(=S)NCCCN3CCc4ccccc4C3)cc12 | -2.84% (inactive)
CCN(CC)CCNc1ccc(CO)c2oc3cc(Cl)ccc3c(=O)c12 | -9.29% (inactive)
Cc1ccc(Nc2cc(C)nc3c(C)cccc23)cc1 | -0.834% (inactive)
Cc1ccc2nc3c(c(N)c2c1)CCN3c1ccccc1 | 0.308% (inactive)
COc1ccc(C(=O)Nc2cc(C)c(NC(=O)c3ccccc3OC)cn2)cc1 | -4.12% (inactive)
COc1ncccc1-c1cc2nc(NCCCN(C)C)n(C)c(=O)c2s1 | 6.33% (inactive)
CCn1c(=N)c(C(=O)NC)cc2c(=O)n3cccc(C)c3nc21 | -5.42% (inactive)
Cc1ccc2nc3c(cc(C(=O)NCCN4CCOCC4)c(=N)n3CCCN3CCOCC3)c(=O)n2c1 | 3.06% (inactive)
Cc1ccc2nc(C)cc(Nc3ccc4c(c3)OCCO4)c2c1 | -16.2% (inactive)
Cc1nc2ccccc2c2oc(C(=O)N3CCC(N4CCCCC4)CC3)cc12 | 5.89% (inactive)
CN(C)CCNC(=O)c1c(NC(=O)c2ccccc2)sc2c1CCCC2 | 0.703% (inactive)
c1cncc(Nc2c3ccccc3nc3ccccc23)c1 | 10.5% (inactive)
Oc1cccc(Nc2c3ccccc3nc3ccccc23)c1 | -0.751% (inactive)
COc1ccc(-c2cc(NC=O)c3ncc(-c4cccc(C(=O)NCCN(C)C)c4)n3c2)cn1 | -14% (inactive)
COc1ccc(-c2cc3nc(NCCCN(C)C)n(C)c(=O)c3s2)cc1OC | 7.17% (inactive)
Cc1cccc(-c2cc(N3CCCN(C)CC3)n3nccc3n2)c1 | 0.666% (inactive)
CCOC(=O)c1cnc2c(ccc3ccccc32)c1NCCCN(C)C | 5.51% (inactive)
